The values that follow come from PubChem BioAssay (NCATS).

Several values for one entry are separate records, joined by “and”; a condition that tells them apart may be missing. Identical values can stand only once. Results filed as inconclusive are left out. Activity calls are given as the source filed them. Calls follow the shape of the dose curve; as a rule, active = well fitted inhibition curve with a large enough effect; inconclusive = small, poorly fitted or top-dose-only effect; inactive = flat fitted curve, though single readings scatter.
% is scaled to controls: 0 for no effect and ±100 for the full control effect; potency is read from the fitted curve at half-maximal effect.

The first test concerns HaCat. As to the kind of experiment: Cytotoxic Profiling of Annotated Libraries Using Quantitative High-Throughput Screening (AID 1296008). Also: nearly all actives have a fitted effect of over 60% in size. As to conditions: Five cell lines viability, CellTiter-Glo ATP luminescence, 48-72 h; stronger effect = lower value. The procedure, abridged:
(§1)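 Cytotoxicity was measured as CellTiter-Glo ATP luminescence, read after 10 min at room temperature. Compound treatment of the cells lasted 48 or 72 hr at 37 degrees Celsius in a qHTS format.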
Background: ATP-based viability assays read luminescence as a measure of living cells.
For `O=C1c2ccccc2C(=O)c2c1ccc(O)c2O`, the max response was 4.09% (inactive).

In the case of `CC1CC(OC(=O)C(O)c2ccccc2)CC(C)(C)C1` (configuration not stated), the result was inactive.

Take `C=C1CC[C@H](O)CC1=C/C=C1\CCC[C@]2(C)[C@@H]([C@H](C)/C=C/[C@H](C)C(C)C)CC[C@@H]12`: the compound was called inactive.

For `CCN(CC)CCOCCOC(=O)C(CC)(CC)c1ccccc1`, the compound was called inactive.

The subject of another test is KB-3-1. Described as above. As to conditions: Five cell lines viability, CellTiter-Glo ATP luminescence, 48-72 h; max response: stronger effect = lower value. The procedure, abridged: as §1
Take `CC(C)[C@@H](C)/C=C/[C@@H](C)[C@H]1CC[C@H]2/C(=C/C=C3\C[C@@H](O)CC[C@@H]3C)CCC[C@]12C`: the max response is 8.4% (inactive).

As to `O=C(O)Cc1cc(I)c(Oc2ccc(O)c(I)c2)c(I)c1`, the max response is 1.68% (inactive) and -7.08% (inactive).

With `CCN(CC)C(=S)S`, the max response is 3.72% (inactive).

`COc1c(O[C@@H]2O[C@H](CO)[C@@H](O)[C@H](O)[C@H]2O)cc2c(c1OC)-c1ccc(SC)c(=O)cc1[C@@H](NC(C)=O)CC2`: the max response was 48.2% (inactive).

Take `Nc1ccc(N=Nc2ccccc2)c(N)n1`: the max response is 1.52% (inactive).

Turning to `O=C(O)c1cc(N=Nc2ccc(O)c(C(=O)O)c2)ccc1O`, the max response is -1.02% (inactive).

For the compound `CC(=O)Oc1cccc2c1C(=O)c1c(OC(C)=O)cc(C(=O)O)cc1C2=O`, the max response was -2.72% (inactive).

`O=C(OCc1ccccc1)c1ccc(O)cc1`: the max response was 2.26% (inactive).

For the compound `CC(=O)Nc1ccc(NC(=S)NC(=O)c2ccc(C(C)(C)C)cc2)cc1`, the Potency is 4.11 µM (active).

As for `CN(C)CCCSc1ccccc1NC(=O)/C=C/c1ccccc1`, the max response was -0.0858% (inactive).

As to `CC(C)(O/N=C(\C(=O)N[C@@H]1C(=O)N2C(C(=O)[O-])=C(C[n+]3ccccc3)CS[C@H]12)c1csc(N)n1)C(=O)O`, the max response was -11.3% (inactive).

For the compound `CC(=O)NCCCS(=O)(=O)O`, the max response was 14.2% (inactive).

Turning to `CO/N=C(\C(=O)N[C@@H]1C(=O)N2C(C(=O)O)=CCS[C@H]12)c1csc(N)n1`, the max response is 1.16% (inactive).

`CC(C)(C)c1ccc(CN2CCN(C(c3ccccc3)c3ccc(Cl)cc3)CC2)cc1` (configuration not stated): the max response is 1.38% (inactive) and -2.29% (inactive).

On to `CC(C)(C)c1ccc2c(S(=O)(=O)O)c(C(C)(C)C)ccc2c1`, for which the max response is 3.96% (inactive).

In the case of `C=CC[N@@+]12CC[C@@]34c5ccccc5N5/C=C6/[C@H]7C[C@H]8[C@@]9(CC[N@@+]8(CC=C)C/C7=C/CO)c7ccccc7N(/C=C(/[C@@H](C[C@@H]31)/C(=C\CO)C2)[C@H]54)[C@@H]69`, the max response is 19.7% (inactive).

Turning to `CO/N=C(\C(=O)N[C@@H]1C(=O)N2C(C(=O)O)=C(CSc3nc(C)c(CC(=O)O)s3)CS[C@H]12)c1csc(N)n1`, the max response is 2.01% (inactive).

With `O=C1c2ccccc2C(=O)c2c1ccc(O)c2O`, the max response is -6.82% (inactive).

Consider `COc1ccc2c(=O)c(C)c(-c3ccccc3)oc2c1CN(C)C`, for which the max response was 2.73% (inactive).

Take `O=C(c1cc2ccccc2o1)N1CCN(Cc2ccccc2)CC1`: the max response was -3.18% (inactive).

For the compound `CCCCCCCCCCCC(=O)OCC(O)CO` (configuration not stated), the max response was 4.65% (inactive).

For `CSCCC(N)C(=O)O` (configuration not stated), the max response was 3.08% (inactive).

With `Cc1c(O)c(=O)ccn1C`, the max response was 5.64% (inactive).

`CC(=O)Nc1c(I)c(C(=O)N[C@H]2C(O)O[C@H](CO)[C@@H](O)[C@@H]2O)c(I)c(N(C)C(C)=O)c1I` (some centres not stated): the max response was -7.33% (inactive).

For the compound `CC(C)=CCC/C(C)=C/CC/C(C)=C/CC/C(C)=C/CC1=C(C)C(=O)c2ccccc2C1=O`, the max response was 5.32% (inactive) and -12.9% (inactive).

Turning to `CCCCCCOC(=O)c1cccnc1`, the max response is 6.05% (inactive).

In the case of `CC1CC(OC(=O)C(O)c2ccccc2)CC(C)(C)C1` (configuration not stated), the max response was 19.9% (inactive) and -6.72% (inactive).

For the compound `O=c1[nH]c(=O)n([C@H]2C[C@H](O)[C@@H](CO)O2)cc1/C=C/Br`, the max response is 1.96% (inactive).

As to `CCCCCCCCCCCCCCCCCCCCCC(=O)Nc1ccn([C@@H]2O[C@H](CO)[C@@H](O)[C@@H]2O)c(=O)n1`, the max response was 3.81% (inactive).

In the case of `CCC(C)[C@@H](N)C(=O)O` (some centres not stated), the max response is 1.62% (inactive).

Take `O=[N+]([O-])O[C@@H]1CO[C@H]2[C@@H]1OC[C@@H]2O`: the max response is -3.81% (inactive).

For `C=C1CC[C@H](O)CC1=C/C=C1\CCC[C@]2(C)[C@@H]([C@H](C)/C=C/[C@H](C)C(C)C)CC[C@@H]12`, the max response was 7.88% (inactive) and 8.32% (inactive).

As to `CCN(CC)CCOCCOC(=O)C(CC)(CC)c1ccccc1`, the max response was -1.64% (inactive) and -0.0412% (inactive).
